Calls of active or inactive are those of the source. Rule for the calls: active = hit-call score of the fitted dose curve at least 0.9, where 1 is the maximum; inactive = score below 0.9.
Experiments:
Settings in all cases: primary human HUVEC with PBMC; actives raise or lower the signal
[1] = read-out: Macrophage colony-stimulating factor (MCSF), CSF1 (gene 1435); test: BSK_LPS_MCSF: BioMAP Diversity Plus: LPS Assay for Macrophage colony-stimulating factor (MCSF) Biomarker Activity (AID 2283083)
Procedure, shortened: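 Human umbilical vein endothelial cells co-cultured with peripheral blood mononuclear cells were exposed to compound for 24 h. M-CSF levels were measured by ELISA, and bidirectional curve fitting used DMSO as the negative control and baseline.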

[2] = read-out: Tissue Factor, F3 (gene 2152); test: BSK_LPS_TissueFactor: BioMAP Diversity Plus: LPS Assay for Tissue Factor Biomarker Activity (AID 2283084)
Procedure, shortened: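 Human umbilical vein endothelial cells co-cultured with peripheral blood mononuclear cells were dosed and stimulated with LPS. Cell-surface CD142 was quantified by ELISA at 24 h. Activity was fitted bidirectionally against DMSO baseline.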

[3] = read-out: Tumor necrosis factor (Homo sapiens) (UniProt P01375); test: BSK_LPS_TNFa: BioMAP Diversity Plus: LPS Assay for Tumour Necrosis Factor alpha (TNFa) Biomarker Activity (AID 2283085);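 for AC50: TNFa protein level quantified by ELISA in the co-culture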
Procedure, shortened: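 HUVEC/PBMC co-culture, LPS-stimulated; 24 h post-dose; TNFa by ELISA; gain or loss of signal fitted bidirectionally vs DMSO baseline.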

[4] = read-out: Vascular cell adhesion molecule 1 (VCAM1), VCAM1 (gene 7412); test: BSK_LPS_VCAM1: BioMAP Diversity Plus: LPS Assay for Vascular cell adhesion molecule 1 (VCAM1) Biomarker Activity (AID 2283086)
Procedure, shortened: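 ELISA read-out of VCAM-1 at 24 h post-dosing in an LPS-driven HUVEC/PBMC primary human co-culture; gain or loss of signal fitted bidirectionally against DMSO baseline. Cytotoxicity tracked in parallel cultures by SRB total-protein staining.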

CD38, CD38 (gene 952) = test: BSK_SAg_CD38: BioMAP Diversity Plus: SAg Assay for CD38 Biomarker Activity (AID 2283087)
Procedure, shortened: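 Measures CD38 on a human endothelial/PBMC co-culture driven by SEB and TSST-1, 24 h after compound exposure, using ELISA with fluorescence detection; DMSO defines baseline for bidirectional curve fitting.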

CD40, CD40 (gene 958) = test: BSK_SAg_CD40: BioMAP Diversity Plus: SAg Assay for CD40 Biomarker Activity (AID 2283088)
Procedure, shortened: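 Human umbilical vein endothelial cells co-cultured with PBMC; CD40 levels measured by ELISA with fluorescence read-out 24 h after chemical dosing. Gain or loss of signal fitted bidirectionally against DMSO baseline.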

CD69, CD69 (gene 969) = test: BSK_SAg_CD69: BioMAP Diversity Plus: SAg Assay for CD69 Biomarker Activity (AID 2283089);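 for AC50: cell surface CD69 protein quantified by ELISA with fluorescence detection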
Procedure, shortened: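 ELISA, fluorescence read-out: CD69 on human umbilical vein endothelial cell + PBMC co-culture, 24 h post-dosing. Gain or loss of signal fitted bidirectionally against DMSO baseline.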

[5] = read-out: Monocyte Chemoattractant Protein-1 (MCP1), CCL2 (gene 6347); test: BSK_SAg_MCP1: BioMAP Diversity Plus: SAg Assay for Monocyte Chemoattractant Protein-1 (MCP1) Biomarker Activity (AID 2283090)
Procedure, shortened: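 Values derive from bidirectional fitting of ELISA-measured MCP1 against DMSO controls. Readings were taken 24 h after dosing human vascular endothelial cells co-cultured with peripheral blood mononuclear cells under superantigen stimulation.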

[6] = read-out: Monokine induced gamma interferon (MIG), CXCL9 (gene 4283); test: BSK_SAg_MIG: BioMAP Diversity Plus: SAg Assay for Monokine induced gamma interferon (MIG) Biomarker Activity (AID 2283092)
Procedure, shortened: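 ELISA readout of MIG/CXCL9; primary human umbilical vein endothelial cells co-cultured with peripheral blood mononuclear cells; 24 h post-dose; gain/loss fit vs DMSO baseline.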

[7] = read-out: E-selectin (Homo sapiens) (UniProt P16581); test: BSK_SAg_Eselectin: BioMAP Diversity Plus: SAg Assay for Eselectin Biomarker Activity (AID 2283091)
Procedure, shortened: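 HUVEC co-cultured with PBMC, compound dosed then read at 24 h; E-selectin measured by ELISA. Activity fitted bidirectionally against DMSO as negative control and baseline.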

Measured: AC50

Chain of Tumor necrosis factor (Homo sapiens) (P01375 whole entry, looked up): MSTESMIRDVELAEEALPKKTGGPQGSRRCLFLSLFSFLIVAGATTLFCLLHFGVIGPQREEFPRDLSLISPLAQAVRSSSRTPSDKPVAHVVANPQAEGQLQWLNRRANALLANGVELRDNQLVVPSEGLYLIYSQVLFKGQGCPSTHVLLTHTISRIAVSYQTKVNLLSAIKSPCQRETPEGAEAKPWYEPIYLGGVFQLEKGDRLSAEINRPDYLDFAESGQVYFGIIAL
Chain of E-selectin (Homo sapiens) (P16581 whole entry, looked up): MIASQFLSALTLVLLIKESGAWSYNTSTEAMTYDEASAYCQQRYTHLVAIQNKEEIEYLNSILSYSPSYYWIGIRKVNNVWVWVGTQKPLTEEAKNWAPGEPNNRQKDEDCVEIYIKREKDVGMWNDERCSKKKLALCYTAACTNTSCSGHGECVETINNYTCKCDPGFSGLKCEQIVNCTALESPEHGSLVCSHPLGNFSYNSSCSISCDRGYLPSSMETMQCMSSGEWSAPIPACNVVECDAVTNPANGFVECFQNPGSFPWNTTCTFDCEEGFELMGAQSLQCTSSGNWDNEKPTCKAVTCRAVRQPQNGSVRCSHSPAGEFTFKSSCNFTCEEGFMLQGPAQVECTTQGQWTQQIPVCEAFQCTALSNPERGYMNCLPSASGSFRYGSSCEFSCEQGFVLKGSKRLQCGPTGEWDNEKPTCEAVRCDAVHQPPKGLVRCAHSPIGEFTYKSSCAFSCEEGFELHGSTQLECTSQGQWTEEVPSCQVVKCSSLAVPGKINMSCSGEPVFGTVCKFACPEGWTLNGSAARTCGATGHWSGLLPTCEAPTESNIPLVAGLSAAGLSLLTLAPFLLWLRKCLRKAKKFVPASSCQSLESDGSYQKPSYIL

CCOCCOCCOCCO
not listed: [7]
inactive: all other assays above

CCCN(C1CCN(C(=O)C2CCNCC2)CC1)[C@@H]1CCc2ccc(OC)cc2C1
not listed: [7]
inactive: all other assays above

CCCC(=O)OCC
not listed: [7]
inactive: all other assays above

Cc1[nH]cnc1C[C@H]1CCc2c(C)c3ccccc3n2C1=O
active: [1] 29.2 µM | [3] 25.7 µM | [4] 32.9 µM | CD38, CD38 (gene 952) 31.2 µM | CD40, CD40 (gene 958) 29.8 µM | CD69, CD69 (gene 969) 27.4 µM | [5] 27.8 µM | [6] 31.9 µM
inactive: [2]

CC[C@H](C)C(=O)O[C@H]1C[C@@H](C)C=C2C=C[C@H](C)[C@H](CC[C@@H]3C[C@@H](O)CC(=O)O3)[C@H]21
active: [1] 34 µM | [3] 33.5 µM | [4] 30.8 µM | CD38, CD38 (gene 952) 29.8 µM | CD40, CD40 (gene 958) 12.5 µM | CD69, CD69 (gene 969) 13.8 µM | [5] 33.7 µM
inactive: [2] | [6]

CC[C@H]1CC[C@H](NCc2cc3c(cc2OC)[C@H]2C[C@H]2C(=O)N3C)[C@H](c2ccccc2)N1
not listed: [7]
inactive: all other assays above

Cc1c(-c2cccnc2)c2ccccc2n1CCCCC(=O)O
not listed: [7]
inactive: all other assays above

CCCCCCc1ccc(O)cc1O
inactive: [2]
active: [3] 32.6 µM | [4] 32 µM | CD38, CD38 (gene 952) 33 µM | CD40, CD40 (gene 958) 30.6 µM | [5] 27.6 µM | [6] 36.8 µM

CCC(C)(C)C(=O)O[C@H]1C[C@@H](C)C=C2C=C[C@H](C)[C@H](CC[C@@H]3C[C@@H](O)CC(=O)O3)[C@H]21
inactive: [2] | [6]
active: [1] 35 µM | [3] 0.363 µM | [4] 25.4 µM | CD38, CD38 (gene 952) 24.9 µM | CD40, CD40 (gene 958) 3.99 µM | [5] 20 µM | [7] 0.149 µM

O=C(CCCCCCCCc1cccnc1)N1CCC(C=C(c2ccccc2)c2ccccc2)CC1
active: [1] 11.4 µM | [2] 14.6 µM | [4] 15 µM | CD38, CD38 (gene 952) 8.97 µM | CD40, CD40 (gene 958) 8.35 µM | CD69, CD69 (gene 969) 8.49 µM | [5] 7.42 µM | [6] 8.63 µM

Fc1ccccc1[C@@H](F)COC1CCC(Nc2ncnc3[nH]ncc23)CC1 (stereo partly drawn)
inactive: [2] | [3] | [4] | [6]
active: [1] 20 µM | CD38, CD38 (gene 952) 20 µM | CD40, CD40 (gene 958) 16.3 µM | CD69, CD69 (gene 969) 24.2 µM | [5] 31.6 µM

O=P(OC(CCl)CCl)(OC(CCl)CCl)OC(CCl)CCl
active: CD38, CD38 (gene 952) 30 µM | CD40, CD40 (gene 958) 20 µM | [5] 23.4 µM
not listed: [7]
inactive: all other assays above

CCOc1cccc(-n2cc(C(=O)N3CCN(c4cc(C(=O)O)c5ccccc5c4)CC3)nc2-c2ccc(C)cc2)c1
active: [1] 23.2 µM | [2] 19.2 µM | [3] 20.9 µM | [4] 14.2 µM | CD38, CD38 (gene 952) 28.2 µM | CD40, CD40 (gene 958) 13.6 µM | CD69, CD69 (gene 969) 21.7 µM | [5] 28.3 µM | [6] 35.4 µM

Cc1ccc(C)c(O)c1
active: [3] 0.796 µM
not listed: [7]
inactive: all other assays above

CCNc1ccccc1
not listed: [7]
inactive: all other assays above

CC1(C)C(=O)N(Br)C(=O)N1Br
not listed: [7]
inactive: all other assays above

Nc1cccc(N)c1
not listed: [7]
inactive: all other assays above

CC/C(=C\C(=N/O)C(N)=O)C(C)[N+](=O)[O-] (stereo not drawn)
not listed: [7]
inactive: all other assays above

CC(C)=CCC/C(C)=C\CO
not listed: [4] | [7]
inactive: all other assays above

COc1cccc(-c2ccc(/C=C\CN3CCCCCC3)cc2Cl)c1
inactive: [1] | [2] | [3] | [5]
active: [4] 26 µM | CD38, CD38 (gene 952) 29.1 µM | CD40, CD40 (gene 958) 27.3 µM | CD69, CD69 (gene 969) 30.4 µM | [6] 25.8 µM

CC(C)CC(C)(O)C#CC(C)(O)CC(C)C (stereo not drawn)
not listed: [7]
inactive: all other assays above

CC1=CC(=O)CC(C)(C)C1
not listed: [7]
inactive: all other assays above

CN(C)c1ccc(N=NS(=O)(=O)O)cc1
active: [2] 5.8 µM | [4] 10.4 µM
not listed: [7]
inactive: all other assays above
